The full list was thinned out, with hits kept by preference.
CBX7 AlphaScr: inhibitors of human CBX7 binding to H3K27me3 peptide. O95931. AlphaScreen His6-CBX7 / biotin-H3K27me3 peptide binding; hits give low values. normalised signal (fraction of DMSO) (concentration not given with the values). 1.1% of 66,000 active; in the data active = normalised signal below about 0.5
Target sequence (O95931 whole entry, looked up): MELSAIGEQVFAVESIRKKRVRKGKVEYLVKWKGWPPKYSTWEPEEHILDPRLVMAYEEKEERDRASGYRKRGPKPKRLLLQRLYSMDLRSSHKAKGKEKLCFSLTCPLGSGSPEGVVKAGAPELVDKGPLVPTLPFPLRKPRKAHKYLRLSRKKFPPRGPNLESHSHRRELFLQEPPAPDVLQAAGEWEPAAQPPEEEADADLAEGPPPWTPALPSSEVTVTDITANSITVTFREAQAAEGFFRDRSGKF
Numbers stand for hits; – = inactive.

SMILES	CBX7 AlphaScr
CCN1CCN(CCCNC(=O)COc2ccc3c(c2)C(=O)CC(C)(C)O3)CC1	0.45
CCN1CCCc2cc(CN(C(=O)Nc3ccc(C)c(C)c3)C3CCCC3)ccc21	0.438
O=C(c1cnc(N2CCN(c3ncccn3)CC2)c2ccccc12)N1CCN(c2ccccn2)CC1	–
CCOc1ccc(S(=O)(=O)NC2CCCCC2)cc1-c1nc2c(C(C)(C)C)nn(C)c2c(=O)[nH]1	–
Cc1ccc(C2C(=O)N(C3CCC(C)CC3)CC(=O)N2Cc2ccccc2Cl)cc1 (stereo unspecified)	–
CC(C)N1CCc2c(sc(NC(=O)c3ccc(S(=O)(=O)N(C)C)cc3)c2C(N)=O)C1	–
Cc1ccc(-c2nc3ccccn3c2Nc2ccc(F)cc2)cc1	–
Clc1ccc(-c2csc(Nc3ccc(Br)cc3)n2)cc1	–
Cc1cccc(C)c1NC(=O)C(c1ccccc1)N1CCc2ccccc21 (stereo unspecified)	–
Fc1ccc(Nc2c(-c3ccccn3)nc3ccccn23)cc1	0.0587
COc1ccc(NC(=O)CCc2nc3ccccc3[nH]2)cc1Cl	–
COC(=O)CNc1c(-c2ccccn2)nc2cnccn12	–
Cc1cc(C)n(Cc2ccc(F)cc2)c(=O)c1C#N	–
COc1ccc(-c2nnc(NC(=O)c3ccc(OC)c(OC)c3)o2)cc1	0.0863
O=C(Cn1c(SCc2cccc(F)c2)nc2ccncc21)Nc1ccc(Br)cc1F	–
CCOc1ccccc1C(=O)Nc1ccc(C)c(C)c1	–
CCOc1ccc(Nc2nc(-c3sc(NC(=O)CC)nc3C)cs2)cc1	0.43
CC1CCCCC1NC(=O)CN1C(=O)CSc2ccccc21 (stereo unspecified)	–
O=C(Nc1cccc(Br)c1)c1ccn(C(=O)Nc2ccc(Cl)cc2)n1	–
Cc1ccccc1NCc1nc2ccccc2n1C	–
CCN(Cc1ccccc1)S(=O)(=O)c1ccc(C(=O)Nc2nnc(-c3ccc(OC)cc3)o2)cc1	–
COc1ccc(-c2nnc(NC(=O)c3ccc(Cl)cc3)o2)cc1	–
Cc1ccc(Nc2c(-c3ccccn3)nc3ccc(Br)cn23)cc1	–
CCc1nnc(NC(=O)c2ccc(S(=O)(=O)N(CC)c3ccccc3)cc2)o1	0.0735
COc1ccc(CN2C(=O)c3cccnc3C2Nc2ccc(OC)c(Cl)c2)cc1 (stereo unspecified)	0.157
SMILES	CBX7 AlphaScr
c1cnc2ccc3[nH]c(-c4ccncc4)nc3c2c1	–
COc1ccc(CCNC(=O)CC2Oc3ccccc3NC2=O)c(OC)c1 (stereo unspecified)	–
Cc1ccc(Nc2nc(-c3ccc(C)c(C)c3)cs2)cc1	0.45
CCCC(=O)NC(c1ccc(OC)c(OC)c1)c1cc(Cl)c2cccnc2c1O (stereo unspecified)	0.41
CCc1nnc(NC(=O)CN2C(=O)CC(C)(C)Sc3ccccc32)s1	–
CCCCn1cnc2cc(NCc3ccccc3OCC)ccc21	0.19
CCCCN(CCCNC(=O)c1cc(-c2ccncc2)nc2ccccc12)c1ccccc1	–
Cc1ccc(Nc2c(-c3cccnc3)nc3cc(C)ccn23)cc1	–
CCCCn1cnc2cc(NCc3ccc(OCC)cc3)ccc21	–
COc1cccc(Nc2nc(-c3ccccc3)cs2)c1	–
COc1cc(OC)c(NC2c3ccccc3C(=O)N2Cc2ccccc2)cc1Cl (stereo unspecified)	–
COc1ccc(-c2cc(-c3c(O)c(OC)c4occc4c3OC)[nH]n2)cc1OC	0.45
O=C(Nc1ccc(F)cc1)C(Cc1ccccc1)NS(=O)(=O)c1cccc2cccnc12 (stereo unspecified)	–
Cc1cccc(OCCn2c(C)nc3ccccc32)c1	–
Cc1cc(=O)n2nc(N3CCC(C(=O)NCCN(C)C4CCCCC4)CC3)sc2n1	–
CC(C)c1ccc(CNc2ccc3c(c2)ncn3C)cc1	–
COc1ccc(Nc2c(-c3ccccn3)nc3ccc(Br)cn23)cc1	–
CCOC(=O)c1cnc2ccc(OCC)cc2c1N1CCN(c2ccccn2)CC1	–
COC(CNC(=O)c1cc2c(s1)CS(=O)(=O)C2)OC	–
COc1ccc(Cn2c(=O)c3cccnc3n(Cc3ccc(F)cc3)c2=O)cc1	–
COc1ccc(CN2CC(C(=O)NCc3ccc(F)cc3)CC2=O)cc1 (stereo unspecified)	–
CCC1CCCCN1S(=O)(=O)c1ccc(NC(=O)c2oc3ccccc3c2C)cc1 (stereo unspecified)	–
O=C(CN1C(=O)CCC1=O)Nc1nc(-c2ccc(Br)cc2)cs1	–
O=C(Nc1nnc(-c2ccccc2)o1)c1ccc(Br)cc1	0.27
COc1cc2c(cc1OC)C(C(=O)Nc1cccc(C#N)c1)C1c3ccccc3CCN1C2=O (stereo unspecified)	–
SMILES	CBX7 AlphaScr
CCCN1CCCc2cc(CN(CCCN3CCOCC3)C(=O)Nc3ccc(OCC)cc3)ccc21	–
O=C(NC1CC1)C1CC(=O)N(c2ccc(F)c(Cl)c2)C1 (stereo unspecified)	–
N#Cc1c(-c2ccc(F)cc2)c(C#N)c(=O)n(N)c1N	0.16
CC1CCCC(NC(=O)C2CCCN(c3nnc(-n4cccc4)s3)C2)C1C (stereo unspecified)	–
CN(C(=O)Cc1nc(N)n[nH]1)C1(C(=O)Nc2ccccc2)CCCCC1	0.0266
O=C(Nc1nnc(-c2cccs2)o1)c1ccc(S(=O)(=O)N2CCOCC2)cc1	–
O=C1CCCc2oc3c(Cl)cc(NS(=O)(=O)c4ccc(Br)cc4)cc3c21	–
COC(=O)CNC(=O)c1sc2ncn(CC(=O)Nc3ccccc3OC)c(=O)c2c1C	–
C=CCn1c(C(C)NC(=O)c2ccc(OC)c(OC)c2)nc2ccccc21 (stereo unspecified)	–
Brc1ccc(Nc2nc(-c3ccc(I)cc3)cs2)cc1	–
O=C(Nc1nnc(-c2ccccc2Cl)o1)c1ccc(S(=O)(=O)N2CCCC2)cc1	–
CCC(CO)NCC(O)Cn1c(C)c(C)c2ccccc21 (stereo unspecified)	–
CCn1c(C(=O)NCc2cccs2)cc2sc(Cl)cc21	–
Cc1cccc(CSc2nc3ccncc3n2CC(=O)Nc2cccc(Cl)c2C)c1	–
O=C(Nc1ccncc1)C1CCN(C(=O)c2cnn(-c3ccccc3)c2-n2cccc2)CC1	–
C=CCN(CC=C)S(=O)(=O)c1ccc(C(=O)Nc2nnc(-c3ccc(Cl)s3)o2)cc1	0.366
CC(=O)N1CCCc2cc(S(=O)(=O)N3CCN(c4cc(Cl)ccc4C)CC3)ccc21	–
CC(C)CCNC(=O)C1CCCN(c2nnc(-n3cccc3)s2)C1 (stereo unspecified)	–
Cc1ccc(-c2nnc(Nc3ccc(O)cc3)c3ccccc23)cc1S(=O)(=O)NCc1ccccn1	–
O=C(Nc1nnc(-c2ccccc2Cl)o1)c1ccc(S(=O)(=O)N2CCOCC2)cc1	0.0522
Cc1ccc(CSc2nc3ccncc3n2Cc2nc(-c3ccccc3)oc2C)cc1	–
O=C(CCCN1Cc2ccccc2C1)Nc1c2c(nc3c1CCC3)CCCC2	–
Cc1cccc(OCC(O)Cn2cnc3cc(C)c(C)cc32)c1 (stereo unspecified)	0.0446
CCC(=O)Nc1nc(C)c(-c2csc(Nc3cccc(C(=O)O)c3)n2)s1	–
COc1ccc(C2C(=O)N(C3CCCCCC3)CC(=O)N2C2CC2)cc1OC (stereo unspecified)	–
Cc1cc(-c2csc(Nc3ncccc3C)n2)ccc1F	–
CN(c1ccccc1)S(=O)(=O)c1ccc(C(=O)Nc2nnc(-c3cccs3)o2)cc1	–
COc1ccc(N2CCN(C(c3cccs3)C(C)NC(=O)c3c(F)cccc3F)CC2)cc1 (stereo unspecified)	–
Cc1ccc(Nc2nc(-c3ccc(I)cc3)cs2)cc1C	–

Source: PubChem BioAssay
